Sampled rows, rich in hits. Any-hit rate of the full collection: about 1.5%.
HIF activator – HIF pathway transcriptional activation | U2OS HRE-luciferase reporter, luminescence; normalized: DMSO 0%, desferrioxamine 100% | activation, % at 7.5 µM (by protocol) | hit rate 0.32% among 300,000;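 active = mean activation of at least 10% of the iron chelator positive control signal, with at least half of replicates also reaching 10%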
PP1 counter – counter-screen for PP5 inhibitors: inhibitors of human PP1-alpha | P62136 | purified PP1alpha, OMFP fluorescence | inhibition, % at 6.7 µM | hit rate 0.9% among 320,000;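 active = inhibition above the mean inhibition of all tested compounds plus 3 SD, computed separately for each screening campaign, cut at about 15% in these data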
STK33 inh – human STK33 kinase inhibition; Q9BYT3; purified STK33, MBP phosphorylation, ADP-Glo luminescence; inhibition, % at 10 µM; hit rate 0.073% among 320,000;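 active = inhibition at or above 25%, using the most active replicate where run in duplicate; inactive = inhibition below 25%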
PP5 inh – blocks human protein phosphatase 5 activity. purified PP5c, OMFP substrate fluorescence. hit rate 0.18% among 320,000. AID 1987. inhibition, % at 6.7 µM. P53041;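 active = inhibition above the campaign's mean inhibition across all tested compounds plus 3 SD, cut at about 9.5% in these data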;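 note: 0% = DMSO only and 100% = 100 µM cantharidin control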
Target sequence (P53041 whole entry, looked up): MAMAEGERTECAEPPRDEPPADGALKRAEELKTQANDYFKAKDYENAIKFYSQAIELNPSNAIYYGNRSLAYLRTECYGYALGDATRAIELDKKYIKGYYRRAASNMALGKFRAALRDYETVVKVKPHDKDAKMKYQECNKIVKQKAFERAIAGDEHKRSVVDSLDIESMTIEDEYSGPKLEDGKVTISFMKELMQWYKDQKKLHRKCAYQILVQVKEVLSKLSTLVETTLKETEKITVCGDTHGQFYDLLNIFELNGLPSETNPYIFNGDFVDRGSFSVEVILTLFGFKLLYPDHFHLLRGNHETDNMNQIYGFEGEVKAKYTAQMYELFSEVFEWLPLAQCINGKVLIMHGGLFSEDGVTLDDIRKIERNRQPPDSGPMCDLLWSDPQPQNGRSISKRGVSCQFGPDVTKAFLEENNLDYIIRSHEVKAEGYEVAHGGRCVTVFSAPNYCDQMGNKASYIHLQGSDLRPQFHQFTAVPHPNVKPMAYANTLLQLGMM
DYRK1A inh – inhibitors of rat Dyrk1A kinase | Q63470 | inhibition, % at 12.5 µM | ADP-Glo luminescence, NFATc1 peptide | AID 504441 | hit rate 0.43% among 310,000; in the data active = inhibition above about 50%;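 note: plate controls were vehicle with enzyme for no effect and no enzyme for full effect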
An asterisk follows results filed as active; nt = no result given; + = active, no number.

SMILES	HIF activator	PP1 counter	STK33 inh	PP5 inh	DYRK1A inh
COc1cc(OC)cc(C(=O)NNC(=O)c2ccccn2)c1	2.0	-5.2	-1.2	2.4	-2.1
CCOC(=O)C1=C(C)N[C@@]2(O)c3ccccc3C(=O)[C@@]12O	-2.5	0.1	-0.3	6.5	0.2
COc1ccc(S(=O)(=O)N2CCCCC2)cc1NC(=O)c1cnc(C)cn1	nt	-2.3	-0.2	2.5	nt
CC1CCC(NC(=O)CCS(=O)(=O)c2ccc3c(c2)oc(=O)n3C)CC1 (stereo not drawn)	-0.1	-2.1	0.1	-1.6	-0.7
C/C(=N\Nc1ccc(S(=O)(=O)Nc2ccccc2)cc1[N+](=O)[O-])c1ccc(N2CCOCC2)cc1	nt	-5.9	-1.3	0.2	11.0
CCN(CC)c1ccc(/C=N/NC(=O)Cc2cccs2)c(O)c1	1.7	15.9*	-0.3	4.7	-2.1
O=C(CSc1nnc(CNc2ccc(F)cc2)o1)c1ccccc1	-0.3	-2.7	-0.4	2.0	8.8
O=C(NC(NC(=S)Nc1ccccc1Cl)C(Cl)(Cl)Cl)c1cccc(Cl)c1 (stereo not drawn)	1.5	15.0	-0.3	4.7	2.5
Cc1ccccc1N=Nc1ccc(O)c2ncccc12	38.1*	4.0	-0.6	1.0	-2.6
FC(F)(F)c1cnc(N2CCN(C(=S)NCc3ccccc3)CC2)c(Cl)c1	44.5*	-0.3	-1.6	5.2	-5.6
COCCN(CC(=O)Nc1cccc(C)c1C)C(=O)c1cc2c(s1)CCC2	nt	-1.9	1.0	1.9	-3.6
O=[N+]([O-])c1ccc(OCCCCN2CCCCC2)cc1	189.0*	-5.7	-3.3	-2.8	-1.9
O=C(NCCc1ccccn1)C(F)(F)C(F)(F)C(F)(F)C(F)(F)C(F)(F)C(F)(F)C(F)(F)C(F)F	-0.3	-2.0	-0.6	3.6	-3.2
Cc1ncc(/C=C2\C(=O)Nc3ccccc32)[nH]1	1.3	-2.6	76.0*	0.1	nt
COc1cc(/C=N/NC(=O)c2cccc([N+](=O)[O-])c2)cc(OC)c1O	0.1	-6.1	-0.7	0.1	-2.9
O=C(COc1ccc2c(c1)oc(=O)c1ccccc12)NC(Cc1ccc(Cl)cc1)C(=O)O (stereo not drawn)	0.1	10.1	9.3	4.3	42.3
O=C(CCc1ccccc1)Nc1ccnn1C1CCN(C/C=C/c2ccccc2)CC1	434.5*	1.1	-1.7	-0.1	-4.6
O=S(=O)(Nc1cccc(-c2ccc(N3CCCCCC3)nn2)c1)c1ccccc1Cl	-0.7	17.3*	-2.8	6.9	nt
COc1cc(/C=C/C(=O)CC(=O)/C=C/c2ccc(O)c(OC)c2)ccc1O	1.0	-1.3	63.9*	1.2	24.7
Cc1ccc2nc(-c3ccc(O)c(O)c3)cn2c1	28.6*	-1.2	18.1	-1.9	34.1
CN(C)S(=O)(=O)c1cccc(NC(=S)N/N=C/c2cc(Br)ccc2O)c1	47.0*	2.7	1.9	4.8	23.6
CCOC(=O)c1c(C)n(-c2ccc(C)cc2)c2ccc(OCC(O)CNCC3CCCO3)cc12 (stereo not drawn)	-7.4	16.0*	1.4	3.7	3.3
CCCC(=O)Nc1cc(OC)c(C(=O)OC)cc1Cl	-0.2	0.5	-1.7	0.8	-5.1
O=c1oc2ccccc2c(O)c1Cc1cc(Cl)c2cccnc2c1O	0.2	15.8*	-1.8	-1.6	11.7
Cc1cc(C(C)(C)C)ccc1OCCCCN1CCCC1	-0.7	-0.9	-2.0	2.8	-1.3
SMILES	HIF activator	PP1 counter	STK33 inh	PP5 inh	DYRK1A inh
Cc1cc2oc3cc(NCCC4CCCN4C)ccc3c(=O)c2cc1C (stereo not drawn)	2.5	0.4	5.5	0.4	22.4
CCN(CC)CCn1c2ccccc2c2cnc(N)c(C#N)c21	24.9*	4.0	1.7	1.2	21.9
O=C1C=C(c2ccccc2)CC(c2cccs2)C1n1cnc([N+](=O)[O-])c1 (stereo not drawn)	47.6*	3.1	-1.2	-0.6	2.8
CCCCNC(=O)CN1C(=O)COc2ccc(S(=O)(=O)N3CCCCCC3)cc21	46.1*	-2.9	-0.7	1.1	-6.3
Oc1ccc(N=Nc2ccc3c(c2)OCCO3)c2cccnc12	14.3*	13.9	-0.8	-0.6	-5.3
N/C(=N\OC(=O)Cc1cccs1)c1ccccc1	+	-2.7	0.0	0.1	1.3
O=C(NCCCN1CCOCC1)c1cc(-c2ccccc2)on1	28.1*	-2.3	-0.7	1.7	-3.1
CCOC(=O)N1CCC(c2cc(=O)n3[nH]c(-c4ccccc4)cc3n2)CC1	-0.1	3.7	0.2	-2.6	11.6
Cc1cccc(/C=N/NC(=O)Cc2ccc(Cl)cc2)c1O	0.4	3.5	0.0	2.2	14.1
Cc1nc2ccccc2c(=O)n1/N=C/c1ccc2ccccc2c1O	10.8*	-0.5	0.0	2.7	nt
O=C(NC(c1ccccc1)c1ccccc1)C1CCCO1 (stereo not drawn)	130.5*	-1.1	-1.7	-1.7	1.5
Cc1ccc(-n2nc(C(=O)c3ccccc3)n3c(=O)c(Cc4ccccc4)nnc23)cc1	-0.2	16.8*	-0.3	0.8	-2.4
CC1CCN(C(=O)CSc2nc(=O)n3ccccc3n2)CC1	0.0	-3.2	-1.1	0.4	0.4
CCN(CCCNC(=O)CNC(=O)c1nn(-c2ccc(OC)cc2)c(=O)c2ccccc12)c1cccc(C)c1	-0.2	7.9	0.9	4.0	-1.2
O=C1c2cccc3cccc(c23)C(=O)C1(O)O	0.6	-4.6	0.5	1.5	78.7*
CC1SC(=NC(=O)c2ccncc2)NC1=O (stereo not drawn)	932.4*	-4.2	2.3	-3.2	nt
S=C(Nc1ccc(Cl)cc1)Nc1ccc2cn[nH]c2c1	10.4*	-4.8	9.7	1.1	48.4
COc1ccc(NC(=S)NC(NC(=O)c2cccc(C)c2)C(Cl)(Cl)Cl)c([N+](=O)[O-])c1 (stereo not drawn)	nt	1.5	0.0	1.7	7.5
COc1ccc(Cc2nnc(SCC(=O)NC3CCCCC3)n2C)cc1	69.9*	-5.5	1.7	1.7	0.6
Cc1ccc(-c2nc3ccccc3nc2NN)cc1	17.7*	-2.3	0.5	-2.2	15.3
N#C/C(=C\c1ccc(-c2ccc(F)cc2)o1)C(=O)Nc1nc(-c2cccs2)cs1	0.0	15.3*	-0.7	1.6	1.0
O=C(Cc1c(O)c2ccccc2oc1=O)c1ccc(C(F)(F)F)cc1	1.1	1.6	0.4	2.9	3.3
Cn1c(N/N=C/c2cc3ccccc3nc2Cl)nc2ccccc21	21.9*	-0.9	1.8	-0.5	0.5
CCOc1ccc(-n2c(-c3ccccc3)nnc2-c2ccccc2)cc1	1.9	15.9*	-0.9	1.0	-1.6
Cc1cc(N2C(=O)C(O)=C(C(=O)c3ccco3)C2c2cccc(O)c2)no1 (stereo not drawn)	nt	-4.2	-0.4	-1.9	-1.9
COc1ccc(/C=C/C(=O)Nc2ccc(N3CCOCC3)cc2)cc1	1.1	-2.7	0.7	4.6	-1.1
CCNC(=O)CSc1nnc(-c2ccccc2)n1-c1ccc(OCC)cc1	-0.5	-2.5	-1.9	0.6	-4.0
COc1cccc(N=Nc2c(N)[nH]n3c(=O)c4c(nc23)CCCC4)c1	0.1	16.6*	-0.8	1.9	-4.8
Nc1cccc(-c2c[nH]c3ncc(-c4cccnc4)cc23)c1	nt	nt	nt	nt	77.4*
CC1(c2ccccc2)NC(=O)N(CC(=O)Nc2nc(-c3ccccn3)cs2)C1=O (stereo not drawn)	0.0	12.0	-1.3	4.4	0.9

High-throughput results from PubChem.
